This is an account of results in PubChem BioAssay AID2606 (The Scripps Research Institute Molecular Screening Center, 2010).

The campaign covered roughly 320,000 compounds. About 160 (0.05%) were called active. The sample holds actives, similar compounds and a random draw of the others, so the mix is not that of the screen. Values without a mark were called inactive. Cut-off read from the data, not from the text of the source: active = inhibition above about 38%; inactive = the rest.

In this assay the target is Serine protease Rv3671c (Mycobacterium tuberculosis (strain ATCC 25618 / H37Rv)) (UniProt P9WHR9). Put plainly: inhibition of M. tuberculosis membrane protease Rv3671c – biochemical, fluorescence polarization, M. tuberculosis H37Rv, primary screen (AID 2606).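 Note: extracellular domain of Rv3671c used as enzyme; 0% = enzyme with DMSO and 100% = no enzyme.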 The note with it: at 5.96 µM; stronger effect = higher value.
Sequence of Serine protease Rv3671c (Mycobacterium tuberculosis (strain ATCC 25618 / H37Rv)) (P9WHR9 whole entry, looked up, the tested form may be a part): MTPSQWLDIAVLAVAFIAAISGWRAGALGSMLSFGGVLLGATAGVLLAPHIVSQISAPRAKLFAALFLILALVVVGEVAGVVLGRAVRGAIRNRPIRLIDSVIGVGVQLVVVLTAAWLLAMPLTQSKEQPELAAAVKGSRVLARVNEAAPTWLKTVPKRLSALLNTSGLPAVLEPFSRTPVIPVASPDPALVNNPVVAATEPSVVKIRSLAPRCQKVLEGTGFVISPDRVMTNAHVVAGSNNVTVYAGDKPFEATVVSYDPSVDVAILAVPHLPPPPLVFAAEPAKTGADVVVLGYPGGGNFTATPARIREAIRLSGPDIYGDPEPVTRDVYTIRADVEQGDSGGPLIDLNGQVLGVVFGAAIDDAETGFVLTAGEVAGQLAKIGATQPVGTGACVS
As to `CCO[C@@H]1OC(C(=O)NC2CC2)=C[C@H](C)[C@H]1CCCO`, the inhibition was 3.42%. The figure for `CCOc1ccc(S(=O)(=O)N2CCC(c3ccccc3)CC2)cc1C(=O)O` is 2.59%; for `CCN(CC)CCCN=C(N)N` it is 1.64%. As for `Cc1cc(NC(=O)CCC(=O)N(Cc2ccccc2)C(C(=O)NC2CCCC2)c2ccc(C)o2)no1` (configuration not stated), the inhibition was -5.73%. With `CSc1ccc(C(=O)C2CCCN(C(=O)c3ccc(C)nc3)C2)cc1` (configuration not stated) the figure was 1.04%; with `CCOC(=O)[C@@H]1[C@H]2COc3ccc(Br)cc3[C@H]2N2C(=O)N(c3ccc(Cl)cc3)C(=O)[C@@]12C`, -4.24%; with `OC(c1ccccc1)c1nccn1Cc1ccccc1` (configuration not stated), 0.91%.

Consider `COc1ccc(NC(=O)C2C3CCC(O3)C2C(=O)O)cc1OC` (configuration not stated), for which the inhibition is -2.75%. With `Cc1cc(O)ccc1NC1=CC(=O)CC(C)(C)C1` the figure was -4.53%; with `O=C(NCc1ccccc1)c1ccc(CNc2c(N3CCCC3)c(=O)c2=O)cc1`, 3.23%. With `O=C1c2ccccc2C(=O)N1CCC(O)C[N+](=O)[O-]` (configuration not stated) the figure was -0.34%; with `COc1ccccc1Nc1nnc(SC(C)C(=O)NC2CC2)s1` (configuration not stated), 6.85%; with `O=C(Nc1ccccc1C(=O)O)c1ccc(N2C(=O)C3CC=CCC3C2=O)cc1` (configuration not stated), -4.79%. The figure for `CCCN(CCC)S(=O)(=O)c1ccc(C(=O)NNC(=O)c2cc(OC)c(OC)c(OC)c2)cc1` is 2.22%; for `CCCCN(CCCC)C(=O)CCS(=O)(=O)c1ccc2c(c1)n(C)c(=O)c(=O)n2C` it is -1.54%.

`Cc1nc2nc[nH]n2c(=O)c1NC(=O)c1cccc(OCC(C)C)c1`: the inhibition is 2.66%. Take `COc1ccc(/C=C/C(=O)NC(=S)NN2CCCCC2c2cccnc2)cc1` (configuration not stated): the inhibition was -0.41%. With `O=C(COC(=O)c1cc(=O)[nH]c2ccccc12)Nc1nc(-c2cccc(Br)c2)cs1` the figure was -76%. For the compound `CC(C)C(=O)N1CCN(CCN=CC2=C(O)CC(c3ccco3)CC2=O)CC1` (configuration not stated), the inhibition is -4.57%. The figure for `Cc1cccc(C)c1NC(=O)N1CC=C(n2c(=O)[nH]c3ccccc32)CC1` is 1.3%. Take `CN=C(c1ccccc1)c1c(C)cccc1C`: the inhibition is 10.9%. With `CCn1c(=O)cc(SCC(=O)NCCC2=CCCCC2)c2ccccc21` the figure was 3.21%; with `COP1(=O)C[C@@H](O)[C@@H](O)[C@@H](COCc2ccccc2)O1` (some centres not stated), -2.74%; with `COc1ccc(SC[C@H](Cc2ccccc2)N2CCN(CCc3ccccc3)CCC2=O)cc1`, 1.82%. The figure for `COC(=O)COc1cccc2c(=O)n(CC(=O)NCc3ccccc3)ccc12` is -8.57%; for `CCn1c(SCC(=O)Nc2ccc(Br)cc2)nc2sc3c(c2c1=O)CCN(C)C3` it is -7.34%. The figure for `O=C(NC1CC1)C1=C[C@H](c2coc3ccccc3c2=O)C[C@H](OCCCCO)O1` is 2.33%.

For the compound `OC(COCc1ccco1)CN1CCN(c2ccccc2)CC1` (configuration not stated), the inhibition is 5.86%.

For `CCCCCCCNc1nc(Cl)nc(NCCO)n1`, the inhibition is 1.57%.

Consider `CCOc1ccc(S(=O)(=O)N(CC(=O)NCC(F)(F)F)Cc2ccco2)cc1`, for which the inhibition was 4.73%. With `COc1ccccc1NC(=S)N1CCN(C(c2ccccc2)c2ccccc2)CC1` the figure was -3.52%; with `COC(=O)c1cccc(N(CC(=O)NCC2CCCO2)C(=O)CCC(=O)Nc2cc(C)on2)c1` (configuration not stated), -6.9%; with `CCC(C)CCN1CCN=C1N(C)C` (configuration not stated), -3.18%. With `CC(=O)N1CCc2c(sc(NC(=O)CCS(=O)(=O)c3ccc(C)cc3)c2C(N)=O)C1` the figure was 8.49%; with `C/C(=N/NC(=O)CN1CCN(S(=O)(=O)c2ccc(Br)cc2)CC1)c1ccncc1`, -1.08%.

As for `c1ccc2[nH]c(-c3nc4ccccc4[nH]3)nc2c1`, the inhibition was 77.5% (active).

`Cc1ccc(N2CCN(c3ccc([N+](=O)[O-])cn3)CC2)c(C)c1`: the inhibition was -8.33%. The figure for `C/C(=N/NS(=O)(=O)c1ccccc1)c1ccc(NC(=O)C(F)(F)F)cc1` is -8.65%; for `O=C(NCCN1CCOC1=O)C1CCC(=O)N(CCc2ccc(Cl)cc2)C1` (configuration not stated) it is -0.05%; for `COc1ccc(CCNC(=O)C2CC3Cn4c(nc5cc(C)c(C)cc54)C3N2C)cc1` (configuration not stated) it is -15.6%.

`CCOc1ncccc1C(=O)OCC(=O)c1c[nH]c2ccccc12`: the inhibition is 2.18%. The figure for `COCc1c(C(=O)OCC(=O)Nc2ccc(OC(F)F)cc2)oc2ccccc12` is -1.7%; for `COCCn1c(SCC(=O)c2[nH]c(C)c(C(C)=O)c2C)nc2ccccc2c1=O` it is 1.17%; for `O=C(NCc1ccc(Cl)cc1)c1cc2c(nc3sccn32)s1` it is -4.26%. As for `COc1ccc(OC)c(NC(=O)Cc2cccs2)c1`, the inhibition is 2.15%. With `CSc1nc2ccccc2cc1/C=C(\C#N)c1ccc(Cl)cc1Cl` the figure was 3.83%; with `O=C(Nc1nnc(Cc2ccc(Cl)cc2)s1)c1ccncc1`, 7.51%; with `CCc1nc2ccc(C(=O)N3CCN(c4cccc(Cl)c4)CC3)cc2nc1CC`, 0.29%. On to `CCOc1ccccc1NC(=O)C1CCCN(S(=O)(=O)c2ccccc2)C1` (configuration not stated), for which the inhibition is -17.1%. The figure for `CCCCNC(=O)C1(c2ccc(OC)cc2)CCOCC1` is 1.73%. With `CN(C)CC(C)(C)CNC(=O)c1cc(Br)cc(Br)c1O` the figure was 9.55%. With `CCCCn1c(N)c(N(CCOC)C(=O)c2cccc(S(=O)(=O)N(C)c3ccccc3)c2)c(=O)[nH]c1=O` the figure was 3.05%.

Take `CS(=O)(=O)c1ccc(Cl)c(NC(=O)COC(=O)c2ncc(Cl)c(Cl)c2Cl)c1`: the inhibition is 0.74%. As for `CS(=O)(=O)c1ccccc1C(=O)Nc1ccc2sccc2c1`, the inhibition is -4.05%. For `O=C(CCc1nnc2ccc(NCc3ccccc3Cl)nn12)NCC1CCN(C2CCCC2)C1` (configuration not stated), the inhibition was -2.3%.

For `Cc1noc(C)c1NC(=O)Nc1ccc2c(c1)C(=O)N([C@H](C)CO)C[C@H](C)[C@@H](CN(C)C(=O)Nc1ccc(C(F)(F)F)cc1)O2`, the inhibition was 0.65%.

On to `Cn1cnc(S(=O)(=O)Nc2ccc3c(c2)OCCO3)c1`, for which the inhibition was -5.54%. With `COc1cc([N+](=O)[O-])cc([N+](=O)[O-])c1NC(=O)N1CCOCC1` the figure was 0.53%; with `O=C(NCc1ccccc1)[C@@H]1CSC2c3ccccc3C(=O)N21` (some centres not stated), 5.62%. The figure for `COCCOC(=O)c1sc(=S)n(CCOC)c1N` is 40% (active). With `Cc1c(Br)c([N+](=O)[O-])nn1CC(=O)Nc1sc2c(c1C(=O)OC(C)C)CCC(C)C2` (configuration not stated), the inhibition is -2.96%. With `O=C(CNC(=O)c1ccccc1F)OCC(=O)c1c[nH]c2ccccc12` the figure was 3.57%; with `CSCc1ccc(C(=O)Nc2cc(C)cc(C)c2)cc1`, 6.14%; with `O=C(Nc1ccc(Br)cc1)c1cc(S(=O)(=O)Nc2ccccn2)ccc1Cl`, -7.4%. `CCn1ncc(CNC(=O)C2(C)CC2(Br)Br)c1C` (configuration not stated): the inhibition is -2.88%. With `C=CCn1c(=S)[nH]c2scc(-c3ccco3)c2c1=O` the figure was 6.27%. Consider `COc1ccc(O[C@H]2C=C[C@@H](c3ccccc3)O[C@@H]2CO/N=C/C[C@@H]2C=C[C@H](OC(C)=O)[C@@H](COC(C)=O)O2)cc1`, for which the inhibition was -1.84%. For `CC(C)n1c(-c2ccncc2)n[nH]c1=S`, the inhibition was -6.36%. Regarding `Cc1ccc(OCC(=O)c2cc(C)n(Cc3ccco3)c2C)c([N+](=O)[O-])n1`, the inhibition is -2.09%. With `CCn1c(C)nc2cc(C(=O)NNS(=O)(=O)c3ccc(C)cc3C)ccc21` the figure was -9.72%. In the case of `CCCCc1cc2c(s1)CCCC/C2=N/O`, the inhibition is -4.78%. With `O=C(CNS(=O)(=O)c1ccc2ccccc2c1)Nc1ccc(F)c(F)c1F` the figure was 2.38%; with `Cn1sc(=O)c2cc(S(=O)(=O)NC3CC3)ccc21`, -8.37%. The figure for `O=C1NC[C@@H](Cc2ccc(O)cc2)N(CCc2cccc(F)c2)C1=O` is 5.74%; for `CC(=O)c1ccc(N2CCN(S(=O)(=O)c3c(C)[nH]c(=O)[nH]c3=O)CC2)cc1` it is 5.45%; for `O=S1(=O)CC(NCc2ccccc2)C(Nc2ccc(Cl)cc2)C1` (configuration not stated) it is -2.48%. The figure for `CCC(C)[C@H](NC(=O)N1c2ccccc2NC(=O)[C@@H]1C(C)C)C(=O)N[C@@H](Cc1ccccc1)C(=O)O` (some centres not stated) is 6.36%; for `COCCN(Cc1nc(-c2ccc(C(F)(F)F)cc2)no1)C(C)C` it is -6.51%. Turning to `O=C(O)c1ccc2c(=O)n3c(nc2c1)/C(=C/c1ccc(Cl)c([N+](=O)[O-])c1)CC3`, the inhibition is 8.14%. With `COc1cccc(CNc2ncc(-c3ccccc3)n2C)c1` the figure was -4.35%; with `CC(c1nnc(SCC(=O)Nc2sccc2C#N)n1-c1ccc(Cl)cc1)N(C)C` (configuration not stated), 3.82%. The figure for `COc1ccccc1C(=O)Nc1ccc(OCC(=O)N2CCCCC2)cc1` is -8.76%. With `C/C(=N\NC(=O)NC1CCCCC1)c1ccc(OC(F)F)cc1OC(F)F` the figure was -2.17%; with `O=C(Nc1sc2c(c1-c1nc3ccccc3[nH]1)CCCC2)C1CC1`, -3.57%. Regarding `CCCc1nc2ccccc2c(C(=O)OCc2nnc(-c3cc(OC)c(OC)c(OC)c3)o2)c1CC`, the inhibition was -9.57%. The figure for `COc1cccc(C2SCC(=O)N2c2cccc(C)c2)c1OC` (configuration not stated) is 0.16%; for `CCN(C(=O)Cc1c(C(=O)O)n(CC)c2ccccc12)c1ccccc1C` it is 4.47%.
